# BoNT-F LC inh: BoNT/F light chain protease inhibitors, primary screen, biochemical, flow cytometry, MLPCN library; AID 588497, 2011; Botulinum neurotoxin type F light chain protease (Clostridium botulinum); 0.22% of 360,000 active; inhibition, % at 10 µM; Multiplex microsphere protease cleavage assay; in the data active means inhibition above about 35%, passing the limit was not always enough; inconclusive means no clear call, values can overlap the other calls; further: plate controls were buffer without enzyme for full effect and enzyme alone for no effect
# MazF activator: activators of E. coli MazEF toxin-antitoxin RNase, primary screen, biochemical, fluorescence, uHTS | Endoribonuclease toxin MazF (Escherichia coli (strain K12)), P0AE70 | FAM/BHQ RNA-DNA oligo cleavage fluorescence, 5 h | activation, % at 20 µM | 0.32% of 350,000 active | AID 504720, 2011; in the data active means activation above about 50%
# Target sequence (P0AE70 whole entry, looked up): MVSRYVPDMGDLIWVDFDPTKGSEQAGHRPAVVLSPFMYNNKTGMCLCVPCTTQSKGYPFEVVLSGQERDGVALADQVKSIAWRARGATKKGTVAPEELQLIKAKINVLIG
# Anthrax LF inh2: Bacillus anthracis LF protease inhibitors, primary screen, biochemical, multiplex microsphere, MLPCN library. multiplex microsphere protease cleavage assay. inhibition, % at 10 µM. 0.12% of 360,000 active. Lethal factor (Bacillus anthracis), P15917; further: plate controls were buffer without enzyme for full effect and enzyme alone for no effect
# PfHsp40 rescue: rescue of yeast from PfHsp40 toxicity, primary screen, S. cerevisiae, ATP luminescence; S. cerevisiae expressing PfHsp40, growth rescue; growth rescue, % at 12.5 µM; 0.68% of 340,000 active; AID 504582, 2011; in the data active means growth rescue above about 28%, passing the limit was not always enough; inconclusive means no clear call, values can overlap the other calls;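 further: yeast W303a lacking pdr1 and pdr3 grown in galactose medium; growth measured after three days at 30 °C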
# BoNT-A LC inh2: BoNT/A light chain protease inhibitors, primary screen, biochemical, flow cytometry, MLPCN library; multiplex microsphere protease substrate cleavage; inhibition, % at 10 µM; 0.17% of 360,000 active; further: plate controls were buffer without enzyme for full effect and enzyme alone for no effect
# Bead autofluor: flagged as autofluorescent in microsphere protease counterscreen | compound autofluorescence counterscreen, microsphere flow cytometry; hits give high values | fluorescence intensity (test concentration not listed) | 3.1% of 360,000 active; in the data active means fluorescence intensity above about 16000; inconclusive means no clear call, values can overlap the other calls
# * marks the source's active call; other numbers are inactive results; u = inconclusive; x = no result given; ! = not confirmed by another sample. Shown are actives, neighbours in structure and some others; about 4.3% of the full set was active somewhere. Unless noted, no stated cut-off is given here; in the data, active means inhibition above about 30%; inconclusive means no clear call, values can overlap the other calls; inactive means below that.
SMILES,BoNT-F LC inh,MazF activator,Anthrax LF inh2,PfHsp40 rescue,BoNT-A LC inh2,Bead autofluor
CCOc1ccc(NC(=O)c2cc(F)c(F)cc2Cl)cc1OCC,-12,6,0,0,-1,6015
O=C(c1ccccc1)N1CCN(C2c3cccc4cccc(c34)C2NS(=O)(=O)c2ccccc2)CC1 (stereo not drawn),-6,-9,-2,2,-3,23933*
Cn1c(=O)c2c(nc(CN3CCN(C(=O)c4ccco4)CC3)n2CCc2ccccc2)n(C)c1=O,3,0,-1,1,3,21635*
CCCC(=O)NC(c1ccc(C(C)C)cc1)c1ccc2cccnc2c1O (stereo not drawn),-3,0,-4,-2,1,3805
CC1(C(=O)NS(=O)(=O)c2ccc(Cl)cc2)CCN1C(=O)Cc1ccc(Cl)cc1Cl (stereo not drawn),2,x,-5,x,-1,2923
COc1ccc(C(=O)/C=C2/Sc3cc4c(cc3N2C)OCO4)cc1,-4,-11,-1,u,2,2029
COc1ccc(NC(=S)NCc2ccc3c(c2)cc(C)n3C)cc1,-135,19,-120,-1,25,1884
CCOc1cc(/C=N/NC(N)=S)cc(Br)c1OCc1ccccc1C,19,0,2,83*,-1,4114
CC1CCC(NC(=O)C2CCN(c3c4c(nc5ncnn35)CCC4)CC2)CC1 (stereo not drawn),2,12,-3,-1,1,3750
O=c1[nH]c(CSc2nnc(-c3ccccc3)n2-c2ccccc2)nc2ccccc12,-8,0,2,0,0,2014
Cc1cccc(-n2c(C)cc(C=C3C(=O)c4ccccc4C3=O)c2C)c1,-7,597*,8,1,7,6839
N#CCSc1ccsc1C(=O)Nc1ccc(F)cc1,-5,-5,-2,-2,0,16375*
Cc1cc2ncn(/N=C/c3ccc(-c4ccccc4)o3)c2cc1C,3,13,0,0,2,21563*
C[C@@H]1CC[C@H](Cc2ccc(-n3cccc3)cc2)N1C(=O)OC(C)(C)C,-1,1,-6,x,0,3603
COc1ccc2nc(/N=C/c3c(C)[nH]n(-c4ccc(C)cc4C)c3=O)sc2c1,0,-2,-1,-1,-1,9028
COc1ccc(NC(=O)CC2C(=O)N(c3ccc(OC)cc3)C(=O)N2Cc2ccc(OC)c(OC)c2)cc1 (stereo not drawn),4,7,-5,0,0,4263
CCC1COC(c2cccn2Cc2ccccc2Cl)=N1 (stereo not drawn),-7,-4,-3,0,0,2230
O=C(CCNS(=O)(=O)c1ccc(Br)s1)NCc1ccc2c(c1)OCO2,5,-14,5,-2,1,5223
N=c1c2c(ncn1CCCO)Oc1cc(O)ccc1C2c1ccccc1 (stereo not drawn),0,64*,-1,-1,0,4225
CCOC(=O)c1cnc(-n2nc(C)cc2C)nc1NC(C)c1ccccc1 (stereo not drawn),-3,3,-2,-1,0,16140*
Cc1c2c(nc3c(C(=O)NC4CCCC4)cnn13)CCCC2,-4,4,-5,0,-2,16888*
Cc1ccccc1N=Nc1c(O)[nH]c2ccccc12,-5,482*,9,x,0,5770
Cc1ccc(S(=O)(=O)N2CCC(C(=O)OCC(=O)N(C)CC(=O)Nc3ccc(F)cc3)CC2)cc1C,6,6,-4,0,6,u
CC1=C(C(=O)OC(C)C)C(c2cccs2)N2C(=O)CCSC2=N1 (stereo not drawn),-8,3,-2,0,-5,25343*
COc1ccc(NC(=O)C2c3ccccc3OCC(=O)N2Cc2ccc3c(c2)OCO3)cc1 (stereo not drawn),1,x,-1,x,0,5536
SMILES,BoNT-F LC inh,MazF activator,Anthrax LF inh2,PfHsp40 rescue,BoNT-A LC inh2,Bead autofluor
COc1ccc(C(=O)NCC(=O)N2CCN(c3ccc(F)cc3)CC2)cc1,-1,4,-10,0,-4,3407
O=[N+]([O-])c1cc(Br)c(O)c(/C=N/Nc2nnnn2-c2cccc3ccccc23)c1,-1,-4,-3,-3,0,22718*
CCOC(=O)c1[nH]c2ccc(C)cc2c1NC(=O)CN1CCCCC1,-10,2,-1,-1,0,2231
CC1CC(C)CN(S(=O)(=O)c2ccc3c(c2)oc(=O)n3CC(=O)NCCCOC(C)C)C1 (stereo not drawn),2,2,-1,0,1,5391
CC1(C)CC(=O)C(C(C2=C(O)CC(C)(C)CC2=O)c2cccnc2)C(=O)C1 (stereo not drawn),6,7,2,0,1,4231
CCOC(=O)c1nn(-c2ccccc2)c(=O)cc1SC(C)C,2,3,-1,0,0,11481
CN1CCN(c2nc(-c3ccccn3)nc3ccccc23)CC1,-1,3,-1,0,-1,23212*
Cc1ccc(-c2csc3ncnc(N4CCN(S(=O)(=O)c5ccc(C#N)cc5)CC4)c23)cc1,-6,-10,-2,x,-1,3816
Oc1sc(C=Nc2ccccc2)c2ccccc12,-4,140*,-2,9,0,3857
COC(=O)c1c(NC(=O)c2cccnc2)sc(C)c1C,-6,3,-1,2,0,4650
CCCCC(=O)Nc1ccc(C(=O)NCC(=O)OC)cc1,2,6,0,0,-1,22542*
O=C(CCc1ccc(S(=O)(=O)N2CCOCC2)cc1)Nc1nccs1,0,4,-4,-2,0,2844
O=C(NCc1ccc(F)cc1)c1cc(S(=O)(=O)N2CCCCC2)ccc1N1CCOCC1,-7,-5,-4,0,0,4209
CC1(C)CC(=O)c2sc(NS(=O)(=O)Cc3ccccc3)nc2C1,2,8,2,-1,u,22981*
CC1CC(C)CN(C(=O)C2CCC(CNc3c(N4CCCCC4)c(=O)c3=O)CC2)C1 (stereo not drawn),-11,10,4,53*,-1,6324
O=C1Nc2ccccc2N=C(c2ccccc2)c2ccccc21,-3,1,-5,x,-1,5987
COc1cc([N+](=O)[O-])cc(/C=N/NC(=O)c2cc(-c3ccccc3)nc3ccccc23)c1O,-9,-9,-7,u,-1,3290
O=c1[nH]c(=S)[nH]c2nc(-c3ccccc3)cnc12,-6,-1,-1,-1,1,5506
C(=N\n1cnc2ccccc21)/c1cccnc1,1,-11,-2,0,1,22275*
COc1cc(S(=O)(=O)NCc2cccnc2)ccc1F,0,5,-4,-1,1,21999*

# Source: PubChem
